Compound activity from PubChem BioAssay.
This is a sample that favours compounds with a hit; in the whole collection about 1.1% have one here.
GalR3 antag: GalR3 antagonists in HEK293 cells, primary screen, cell-based, fluorescence readout; Galanin receptor type 3 (Homo sapiens), O60755; HEK293 GalR3-CNG cAMP membrane potential fluorescence; galR3 body fused to GalR1 C-terminus; inhibition, % at 3 µM; 360,000 compounds, 0.44% hits; AID 651719, 2012;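 active means inhibition above the screen-wide average plus 3 SD, cut at about 13% in these data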;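 further: forskolin and galanin both at EC90 stimulate the cells; cAMP rise reported by CNG channel membrane potential dye signal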
SRC1 inh: SRC1 coactivator transcriptional activity inhibitors, primary screen, cell-based, luminescence. inhibition, % at 3.6 µM. 360,000 compounds, 0.12% hits. HEK293 GAL4-SRC1 luciferase reporter. AID 588354, 2011. Nuclear receptor coactivator 1 (Homo sapiens), Q15788;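 active means inhibition above the campaign mean plus 3 SD, with each screening campaign given its own cutoff, cut at about 60% in these data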
SRC2 inh: inhibition of GAL4-SRC2 driven luciferase reporter, primary screen, SRC2 inhibitor project, cell-based, luminescence | Nuclear receptor coactivator 2 (Homo sapiens), Q15596 | HEK293 GAL4-SRC2 luciferase reporter | inhibition, % at 9 µM | 370,000 compounds, 0.17% hits | AID 651957, 2012;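 active means inhibition above the mean inhibition of all tested compounds plus 3 SD, set per campaign, cut at about 52% in these data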
NCOA3 inh: SRC3 coactivator transcriptional activity inhibitors, primary screen, cell-based, luminescence; Nuclear receptor coactivator 3 (Homo sapiens), Q9Y6Q9; HEK293 GAL4-SRC3 luciferase reporter; inhibition, % at 3.6 µM; 360,000 compounds, 0.17% hits;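 active means inhibition above a per-campaign cutoff, the mean of all compounds plus 3 SD, cut at about 60% in these data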;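 further: higher means less SRC3-driven luciferase light from the GAL4 reporter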
NR2F2 inh: NR2F2 transcriptional activity inhibitors, primary screen, cell-based, luciferase reporter, HEK293T, luminescence. COUP transcription factor 2 (Homo sapiens), P24468. HEK293T NGFI-A luciferase reporter. inhibition, % at 8.6 µM. 370,000 compounds, 0.7% hits. AID 686940, 2013;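 active means inhibition above a per-plate cutoff, mean inhibition of test wells between control levels plus 3 SD, cut at about 38% in these data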;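 further: cells cotransfected with COUP-TFII expression vector driving the NGFI-A reporter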
LRH-1 inv ag: LRH-1 (NR5A2) inverse agonists, primary screen, cell-based, luminescence, HEK293T, StAR-luciferase reporter; 360,000 compounds, 0.13% hits; LRH-1 transfected, 24 h; Nuclear receptor subfamily 5 group A member 2 (Homo sapiens), O00482; inhibition, % at 3.6 µM;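 active means inhibition above the mean inhibition of all tested compounds plus 3 SD, cut at about 73% in these data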
VP16 Luc counter: Gal4-VP16 luciferase reporter inhibitors, counter-screen for COUP-TFII antagonist project, cell-based, luminescence, HEK293; AID 687007, 2013; shares compounds with NR2F2 inh; inhibition, % at 8.5 µM; 2,500 compounds, 25% hits; in the data active means inhibition above about 13%
NR2F2 inh conf: NR2F2 transcriptional activity inhibitors, confirmation, cell-based, luciferase reporter, HEK293, triplicate; shares compounds with NR2F2 inh; HEK293 NGFI-A luciferase reporter, luminescence; inhibition, % at 8.5 µM; 2,500 compounds, 45% hits;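 active means mean inhibition over three repeats above a set limit taken from the earlier primary screen, cut at about 38% in these data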
Hits are given with their value; i = inactive; nt = no result shown.

SMILES	GalR3 antag	SRC1 inh	SRC2 inh	NCOA3 inh	NR2F2 inh	LRH-1 inv ag	VP16 Luc counter	NR2F2 inh conf
COCC1CCN(C(=O)c2cc(COc3cccc4cnccc34)on2)CC1	i	i	i	i	53	i	i	i
CCOC(=O)/C=C1\CN(Cc2cc(OC)c(OC)c(OC)c2)S(=O)(=O)c2ccc(C(F)(F)F)cc21	i	i	i	i	47.7	i	i	i
S=C1NC2=C(CCCC2=C2SCCS2)C(c2ccccc2)N1 (stereo unspecified)	i	i	i	i	37	i	i	i
N=c1c2c(n(Cc3cccc(Cl)c3)c3c1CCC3)CCCC2	i	i	i	i	65	75	13	47
COc1ccc(NC(=O)/C(Cl)=C(/Cl)S(=O)(=O)Cc2ccccc2)cn1	i	i	69	i	66	i	39	59
O=C(Nc1nc(-c2ccc(F)cc2)cs1)C1CCN(C(=O)c2ccc(F)cc2)CC1	i	i	i	i	58	i	i	46
COc1cccc(CNC(=O)[C@H]2CCCN2C(=O)[C@H]2CCCN2C(=O)c2ccc(OC(F)(F)F)cc2)c1	i	nt	i	nt	i	nt	nt	nt
COc1ccc(C(=O)NCC(=O)OCc2ccc(F)cc2Cl)cc1OC	i	i	i	i	i	i	nt	nt
COc1ccc(C(=O)Nc2ccc(N3CCCCCC3)cc2)cc1S(=O)(=O)N1CCOCC1	i	i	i	i	48.9	i	i	i
Cc1cccc(C)c1OCc1cccc(C2Nc3ccccc3C(=O)N2Cc2ccco2)c1 (stereo unspecified)	nt	nt	nt	nt	i	nt	nt	nt
CCCC1CCC2(CC1)CCC2OC(=S)Nc1ccc(N(C)C)cc1 (stereo unspecified)	nt	nt	nt	nt	i	nt	nt	nt
Nn1c(SCC(=O)Nc2nccs2)nnc1-c1cc(-c2ccc(F)cc2)n[nH]1	nt	nt	i	nt	i	nt	nt	nt
C[n+]1ccc(/C=C/c2ccc(Br)cc2)cc1	i	i	i	i	i	i	nt	nt
Cc1cc(C(F)(F)F)n(-c2nc(C(=O)NN)cs2)n1	i	i	i	i	37.4	i	i	i
CCOc1ccc(CCNC(=O)c2cc3ccsc3n2C)cc1OC	nt	nt	i	nt	i	nt	nt	nt
Cc1cc(N2CCCC2)ccc1NC(=O)COc1cccc(C(F)(F)F)c1	i	i	i	i	40	i	i	i
O=C(NC1CCCCN(Cc2ccc(OC(F)(F)F)cc2)C1=O)c1cccc(C(F)(F)F)c1 (stereo unspecified)	nt	nt	i	nt	i	nt	nt	nt
COCCNc1nc(NCc2ccc(C(C)C)cc2)c2sccc2n1	i	i	i	i	38.1	i	i	i
O=C(O)c1cc(N/N=C/c2ccc3c(c2)OCO3)ccc1Cl	i	i	i	i	i	i	nt	nt
Cc1cc(C(=O)COc2cccnc2[N+](=O)[O-])c(C)n1Cc1cccs1	i	i	i	i	i	i	nt	nt
Cc1cc(NC(=O)CCS(=O)(=O)c2nc(-c3ccccc3)cc(C(F)(F)F)n2)no1	i	i	i	i	i	i	nt	nt
CC1CCN(C2=NC(=O)/C(=C/c3ccccc3F)S2)CC1	i	i	54	i	63	i	i	i
COc1cc(OC)cc(-c2cc3nc(C)c(CCC(=O)NC(C)CCc4ccco4)c(C)n3n2)c1 (stereo unspecified)	i	i	i	i	i	i	nt	nt
CCOC(=O)c1ccc(NC(=O)CSc2nnc(SCc3cccc4ccccc34)s2)cc1	nt	nt	i	nt	i	nt	nt	nt
C=CC(=O)N1C/C(=C/c2ccc(Cl)cc2)C(=O)/C(=C\c2ccc(Cl)cc2)C1	i	i	60	i	90	i	85	102
SMILES	GalR3 antag	SRC1 inh	SRC2 inh	NCOA3 inh	NR2F2 inh	LRH-1 inv ag	VP16 Luc counter	NR2F2 inh conf
O=C(CSc1nnc(-c2cccnc2)n1Cc1ccco1)Nc1ccc(Cl)cc1	nt	nt	i	nt	i	nt	nt	nt
Cc1cc(NS(=O)(=O)c2ccc(NC(=O)CSc3nnc(-c4ccncc4)n3-c3ccccc3)cc2)nc(C)n1	nt	nt	i	nt	i	nt	nt	nt
CC(NC(=O)c1ccc(NC2=NC3CS(=O)(=O)CC3S2)cc1)c1ccccc1 (stereo unspecified)	nt	i	i	i	i	i	nt	nt
COc1ccc(C(=O)c2ccccc2)c2c(O)ccc(C(=O)c3ccccc3)c12	i	i	i	i	43	i	i	63
CCN(CC)S(=O)(=O)c1cc(NC(=O)CCCOc2ccc(C(C)=O)cc2)ccc1C	i	i	i	i	42.4	i	i	i
COc1ccccc1OCCn1c(C)c(C=O)c2ccccc21	i	i	i	i	i	i	nt	nt
COc1ccc(CNc2cc(C)nc3ncnn23)c(OC)c1	i	i	i	i	65	i	i	i
CC(=O)Nc1ccc(NC2=C/C(=N/S(=O)(=O)c3cccs3)c3ccccc3C2=O)cc1	i	i	i	80	50	i	17	i
O=C(CC1CS(=O)(=O)CC1CC(=O)Nc1ccc2c(c1)OCCO2)Nc1ccc2c(c1)OCCO2 (stereo unspecified)	i	i	i	i	69	i	i	i
COc1cc(-c2noc(CCCC(=O)Nc3ccc(C(N)=O)cc3)n2)cc(OC)c1OC	i	i	i	i	i	i	nt	nt
O=C(O)C1=C[C@@H](c2ccccc2)C[C@@H](OCCCCO)O1	i	i	i	i	i	i	nt	nt
C/C(=N/NC(=O)c1ccoc1C)c1cccs1	nt	nt	i	nt	i	nt	nt	nt
Cc1cccc(OCC(=O)Nc2ccncc2)c1C	i	i	i	i	39.3	i	i	i
COc1ccc(CNc2nn3c(-c4cccc(C(=O)N(C)C)c4)cnc3s2)cc1	i	i	i	i	i	i	nt	nt
COCCNc1cc(N)c([N+](=O)[O-])cc1[N+](=O)[O-]	i	i	i	i	i	i	nt	nt
O=S(=O)(c1ccc(CN2CCOCCOCCN(Cc3ccc(S(=O)(=O)C(F)(F)F)cc3)CCOCC2)cc1)C(F)(F)F	nt	nt	nt	nt	62	nt	i	i
Cc1ccc(NS(=O)(=O)c2cccc(C(=O)NC3CCN(Cc4ccccc4)CC3)c2)c(C)c1	i	i	i	i	56.4	i	i	i
CCOC(=O)c1c(C)nn(-c2ccc(NC(=O)/C=C/C(=O)O)cc2)c1C	i	i	60.9	i	65.1	i	36.4	i
c1ccc(CCc2nn3c(-c4ccncc4)nnc3s2)cc1	i	68.1	i	i	50.5	i	i	i
Cc1cc(Cl)ccc1OCC(=O)Nc1ccncc1	55.2	i	i	i	40.2	i	i	i
CCN(CC)C(=O)CC[C@H]1CC[C@]2(CCCN(Cc3ccc(N(C)C)cc3)C2)O1	nt	nt	i	nt	i	nt	nt	nt
CCN1CCN(Cc2ccc(NC(=O)c3cccc(-c4ccc5nc(NC(=O)C6CC6)sc5n4)c3)cc2C(F)(F)F)CC1	i	nt	i	nt	40	nt	i	40
